# Laboratory results reported in PubChem BioAssay (Tox21).
# “And” between values parts separate entries of the source, which are not always exact repeats. Equal values may be shown once. Results filed as inconclusive are left out. Where a call stands in place of a potency, no number is given. The source holds several records for some structures; these can differ, active in one and inactive in another. The source made the active and inactive calls. Calls come from the whole dose curve; as a rule, active = well fitted activation curve with a large enough effect in the repeat runs; inconclusive = weak or mixed curves; inactive = flat fitted curve, though single readings scatter.
# Experiment: A CellTox Green Cytotoxicity Assay to monitor cytotoxicity in HepG2 cells - 40 hour (AID 1224879); note: nearly all actives have a fitted effect of over 40% in size
# Details: CellTox Green fluorescence; series mostly up to 76.8 µM
# Description: National Center for Advancing Translational Sciences [NCATS]
# NIH Chemical Genomics Center [NCGC]
# U.S. Environmental Protection Agency [EPA]
# National Institutes of Environmental Health Sciences [NIEHS]
# National Toxicology Program [NTP]
# Cell-based models are critical for drug discovery. Determining the natural cytotoxic effects resulting from test compounds is an essential research activity. A CellTox Green Cytotoxicity Assay to monitor cytotoxicity in real time of continues cell culture during 40 hours of the compound treatment was used to screen Tox21 10K library compounds in HepG2 cells. CellTox Green Cytotoxicity Assay is a nonlytic, homogeneous, biofluorescent method to measure cytotoxicity in cell culture after experimental manipulation. The assay system uses a proprietary asymmetric cyanine dye that is excluded from viable cells but preferentially stains the dead cell's DNA. […] Viable cells produce no appreciable increases in fluorescence. Therefore, the fluorescence signal produced by the binding interaction with dead cell DNA is proportional to cytotoxicity.
# The mixture of HepG2 cell suspension and reagents were dispensed at 600cells/6 ul/well in 1536-well tissue culture treated black solid bottom plates using a Multidrop dispenser. After the assay plates were incubated at a 37 C/5% CO2 incubator for 5 hours, 23 nL of compounds dissolved in DMSO, positive and negative controls was transferred to the assay plate by a pintool work station. The plates were incubated at 37 C for 40 hours. The fluorescence intensity were measured at 0h, 8h, 16h, 24h, 32h and 40h time points using ViewLux plate reader during compound treatment.
# Potency is the fitted concentration of half-maximal effect.
row,SMILES,Potency
1,COc1cc(C=O)ccc1O,inactive
2,NC(=O)NO,inactive
3,CCc1cc(C(N)=S)ccn1,inactive
4,C=C(C)OC(C)=O,inactive
5,COc1ccc(C(=O)c2ccccc2)c(O)c1,inactive
6,COc1ccccc1O,inactive
7,NC(=O)c1ccc([N+](=O)[O-])cc1Cl,inactive
8,C#C[C@]1(O)CC[C@H]2[C@@H]3CCC4=CC(=O)CC[C@@H]4[C@H]3CC[C@@]21CC,inactive and 43.6 µM (active)
9,Nc1ccc(N=Nc2ccccc2)c(N)n1,34.9 µM (active) and 17.4 µM (active) and 26.8 µM (active)
10,CCOC(=O)C(C)(C)Oc1ccc(Cl)cc1,inactive
11,Oc1cccc(O)c1,inactive
12,CCCCCCCCOc1ccc(C(=O)c2ccccc2)c(O)c1,inactive
13,CN(C)C=O,inactive
14,Cc1cccc(C)c1O,inactive
15,CC(O)COc1ccccc1 (stereo not given),inactive
16,CC(=O)CCC(C)C,inactive and 27.5 µM (active)
17,O=[N+]([O-])c1ccc(O)cc1,inactive
18,CCn1cc(C(=O)O)c(=O)c2ccc(C)nc21,inactive
19,OCCCc1ccccc1,inactive
20,O=C(OCc1ccccc1)c1ccccc1,inactive

row,SMILES,Potency
1,OC[C@@H](O)[C@@H](O)[C@H](O)[C@H](O)CO,inactive
2,CC(C)(C)NCC(O)c1ccc(O)c(CO)c1 (stereo not given),inactive
3,CC(=O)Oc1ccccc1C(=O)O,inactive
4,C[C@]12CC[C@@H]3c4ccc(O)cc4CC[C@H]3[C@@H]1CCC2=O,inactive
5,CCCCOC(=O)CCCCCCCCC(=O)OCCCC,inactive
6,CCOCCO,inactive
7,COCCOCCOC,inactive
8,N[C@@H](Cc1c[nH]c2ccc(O)cc12)C(=O)O,inactive
9,CO[C@H]1C=CO[C@@]2(C)Oc3c(C)c(O)c4c(O)c(c(/C=N/N5CCN(C)CC5)c(O)c4c3C2=O)NC(=O)/C(C)=C\C=C[C@H](C)[C@H](O)[C@@H](C)[C@@H](O)[C@@H](C)[C@H](OC(C)=O)[C@@H]1C,inactive
10,N[C@@H](Cc1c[nH]c2ccccc12)C(=O)O,inactive
11,C1CNCCN1,inactive
12,CC(C)=CCC/C(C)=C/CO,inactive
13,COC(=O)c1ccc(O)cc1,inactive
14,CC(C)CC(C)CC(O)CC(C)C (stereo not given),inactive
15,COc1cc2c(c(OC)c1OC)-c1ccc(OC)c(=O)cc1[C@@H](NC(C)=O)CC2,54.3 µM (active) and inactive
16,CCCCC/C(C=O)=C\c1ccccc1,inactive
17,Cc1cccc2ccccc12,inactive
18,O=C1OC(c2ccc(O)cc2)(c2ccc(O)cc2)c2ccccc21,inactive
19,O=c1cc[nH]c(=O)[nH]1,inactive
20,c1ccc2[nH]c(-c3cscn3)nc2c1,inactive
